In PubChem BioAssay AID651965 (National Center for Advancing Translational Sciences (NCATS), 2013):
About 6,400 (1.9%) of roughly 340,000 compounds were called active. Inconclusive results (about 4%) are left out. For the sample, actives were picked, then their nearest neighbours and some compounds at random. Unmarked numbers belong to inactive results. The call rests on the fitted dose curve; in most records, active means well fitted falling curve with a large enough effect; inconclusive means small, poorly fitted or top-dose-only effect; inactive means no such curve, though single readings can be large or run the other way.

What follows are compounds tested against ATP-dependent Clp protease proteolytic subunit (Bacillus subtilis (strain 168)) (UniProt P80244) (assay: qHTS Assay for Activators of ClpP). Details: purified B. subtilis ClpP, FRET peptide cleavage, 20 min; series mostly up to 57.5 µM; activity change, negative = active: at the top concentration.
ATP-dependent Clp protease proteolytic subunit (Bacillus subtilis (strain 168)), sequence (P80244 whole entry, looked up): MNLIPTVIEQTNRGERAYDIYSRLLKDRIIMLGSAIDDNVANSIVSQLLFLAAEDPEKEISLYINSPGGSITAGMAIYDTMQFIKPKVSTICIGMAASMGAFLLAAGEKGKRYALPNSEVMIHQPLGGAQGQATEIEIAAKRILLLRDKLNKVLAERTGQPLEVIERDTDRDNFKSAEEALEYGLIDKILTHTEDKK
Outline: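 Purified B. subtilis ClpP, 10 microg/mL final in Tris/HCl pH8 with KCl, BSA, glycerol and Tween-20, cleaved an Abz/nitrotyrosine-quenched decapeptide. Fluorescence (ex 320, em 430) was read at 0 and 20 min at room temperature. Delta was normalized to 5.8 microM ADEP and DMSO/no-enzyme controls.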
Further: the source files actives as falling curves though it sought activators and does not explain the sign; nearly all actives have a fitted effect of over 65% in size.
Potency means the concentration at half of the fitted maximal effect.

Point of comparison: CC(C)OCCCNC(=O)c1cc(Sc2ccc(F)cc2)nc2ccccc12, “activity change, negative = active” value 3.39%. Against it:
- C#Cc1ccc(NC(=O)C2(C)CCN2C(=O)Cc2ccc(-c3ccccc3)cc2)cc1 (centres undefined) — lower, 0.114%
- CCCNC(=O)C1(C)CCN(C(=O)c2ccccc2OC(F)(F)F)C1 (centres undefined) — lower, 2.38%
- O=C(Nc1ccc(Cl)cc1)c1csc([C@@H]2O[C@H](CO)[C@H](O)[C@H](O)[C@H]2O)n1 — lower, 2.06%
- COc1ccc(C2Nc3ccccc3C(=O)N2c2ccc(F)cc2)cc1Cn1nnc2ccccc21 (centres undefined) — lower, 1.26%
- COc1ccc(C2Nc3ccc(NC(=O)COC(C)=O)cc3C(=O)N2Cc2ccccc2)cc1COc1ccc(NC(C)=O)cc1 (centres undefined) — higher, 61.6%
- COc1cccc(C(NC(C)=O)c2nc(-c3cnc4ccccc4c3)cs2)c1 (centres undefined) — lower, -20.2%
- CC(CCc1ccccc1)NC(=O)c1cnc(Cl)c(Cl)c1 (centres undefined) — lower, -7.38%
- COCC(C)NC(=O)c1ccc(-n2nc(C(F)(F)F)cc2-c2cccs2)cc1 (centres undefined) — lower, -3.54%
- CCOC(=O)C1=CCC(c2ccc(F)cc2)N(S(=O)(=O)c2ccc(C)cc2)C1 (centres undefined) — lower, -0.256%
- CCOC(=O)C1=C(N)N(c2ccc(C)cc2)C2=C(C(=O)CCC2)C1c1cccs1 (centres undefined) — lower, -0.469%
- CCCCOc1ccc(NC(=O)c2cc3c(n(-c4ccc(Cl)cc4)c2=O)CCCC3=O)cc1 — lower, 0.294%
- Cc1ccc([C@H]2C[C@H](O)[C@@H](n3cc(COC(=O)c4ccccc4)nn3)CN2CC2CCCCC2)cc1 — lower, -2.3%
- COc1ccc(C(C)(O)c2nc(-c3ccc(C)c(C)c3)cs2)cc1 (centres undefined) — lower, -3.11%
- ClC/C=C/C[n+]1ccccc1Cl — lower, -7.68%
- CCc1cc(=O)oc2cc(C)cc(OCC(=O)N3CCC[C@@H]3C(=O)O)c12 — higher, 4.5%
- Cc1cc(OC(C)C(=O)NC2CC(C)(C)NC(C)(C)C2)c2c(C)cc(=O)oc2c1 (centres undefined) — higher, 3.98%
- CC1(C(=O)NS(=O)(=O)c2ccc(C#N)cc2)CCN1C(=O)c1ccc(C2CCCCC2)cc1 (centres undefined) — lower, -4.45%
- CC(C)(C)c1ccc(C(=O)C[n+]2cccc3cc(Cl)ccc32)cc1 — lower, -13.7%
- O=C(NCC(c1cccs1)N1CCOCC1)c1cc(-c2ccccn2)nc2ccccc12 (centres undefined) — lower, -5.18%
- O=C(NCCN1CCOCC1)c1cc(Sc2cccc(Cl)c2)nc2ccccc12 — lower, -1.49%
- NC(c1csc(NC(=O)Nc2ccccc2Oc2ccccc2)n1)c1ccccc1Cl (centres undefined) — lower, -6.76%
- O=C(NCc1ccc(F)cc1)c1cc(C2CCCCN2C(=O)c2ccccn2)on1 (centres undefined) — lower, -2.01%
- CCOC(=O)c1c(NC(=O)c2ccc(S(=O)(=O)N(CC)CC)cc2)sc2c1CCCCC2 — lower, -3.63%
- COC(=O)c1c(NC(=O)CSc2nncs2)sc2c1CCCCC2 — lower, -0.465%
- COC(=O)c1c(NC(=O)c2ccc(Cl)c(Cl)c2)sc2c1CCCC2 — lower, -1.63%
- CCOC(=O)c1c(NC(=O)c2cc(-c3ccc(Cl)cc3)on2)sc2c1CCCC2 — lower, 0.147%
- Cc1noc(C)c1-c1ccc(C(=O)NCc2ccncc2)c2occc12 — higher, 4.3%
- Fc1ccc2[nH]c3c(N4CCN(Cc5ccc6c(c5)OCO6)CC4)ncnc3c2c1 — lower, -28.2%
- CCN1CCCC1Cn1cnc2c([nH]c3cc(OC)ccc32)c1=O (centres undefined) — lower, -28.6%
- CCN1CCCC1CNC(=O)c1cc2cc(OC)c(OC)cc2[nH]1 (centres undefined) — higher, 3.65%
- Cc1ccc([C@H]2N[C@]3(CCCN(CC4CCCCC4)C3=O)[C@H]3C(=O)N(Cc4ccccc4)C(=O)[C@@H]23)cc1 — lower, 0.684%
- CCCc1c(-c2ccccc2F)ncn1Cc1ccccc1OC — lower, -0.97%
- C=C1C(=O)OC2C1CCC(C)=CCCC1(C)OC21 (centres undefined) — lower, -0.985%
- O=C(NCc1ccc(F)cc1)c1cc(C2CCCCN2C(=O)c2cccs2)on1 (centres undefined) — lower, 1.26%
- COc1cc2[nH]c(C)c(CCN3CCN(c4ccccc4)CC3)c2cc1OC — lower, -28.6%
- CC1(C(=O)NS(=O)(=O)C2CC2)CCCN(C(=O)CSc2ccccc2)C1 (centres undefined) — lower, 1.92%
- CC1(C(=O)NCC2CCOCC2)Cc2c(-c3cccc(C(N)=O)c3)ccnc2O1 (centres undefined) — lower, -12.4%
- COc1ccc(-c2csc(C(O)c3cccc(Cl)c3)n2)cn1 (centres undefined) — lower, -0.133%
- Cc1cccc(Cn2c(=O)n(CCC(=O)NCCc3ccc(Cl)cc3)c(=O)c3sccc32)c1 — lower, -1.47%

For COc1ccc(C2Nc3ccccc3C(=O)N2Cc2ccccc2)cc1Cn1nnc2ccccc21 (centres undefined), the Potency was 35.5 µM (active).
COCC(C)NC(=O)c1ccc(Cl)c(Cl)c1 (centres undefined) was tested, and the Potency was 14.1 µM (active).
CCOC(=O)c1cc2c(n(-c3ccc(C)cc3)c1=O)CCCC2=O was tested, and the Potency was 31.6 µM (active).
For CCc1cc(=O)oc2cc(C)cc(OC(C)C(=O)O)c12 (centres undefined), the Potency was 3.55 µM (active).
With O=C(NCCN1CCOCC1)c1cc(-c2cccs2)nc2ccccc12 the Potency was 28.2 µM (active).
COC(=O)c1c(NC(=O)c2cccs2)sc2c1CCCC2 was tested, and the Potency was 35.5 µM (active).
For CCOC(=O)c1c(NC(=O)c2ccc(Br)o2)sc2c1CCCC2, the Potency was 31.6 µM (active).
For CCN1CCCC1CNc1ncnc2c1[nH]c1ccc(F)cc12 (centres undefined), the Potency was 28.2 µM (active).
For CC(C)OCCCNc1ncnc2c1[nH]c1ccc(F)cc12, the Potency was 15.8 µM (active).
